Laboratory results as given in PubChem BioAssay AID1117361 (Southern Research Institute, 2015).
Screen size: about 3,600 compounds; about 900 (25%) were called active. No rule for the calls is given here. Only a sample is shown. Measured potencies and affinities stand elsewhere.

biological target: Protein Tat (Human immunodeficiency virus type 1 group M subtype B (isolate HXB2)) (UniProt P04608); test: inhibitors of Tat binding to TAR RNA, dose response, counter-screen for Vif-APOBEC3G degradation inhibitor project, biochemical, fluorescence polarization, FAM-labeled TAR RNA (AID 1117361); conditions: outcome: dose series up to 100 µM unless noted; series mostly up to 100 µM

| Compound | outcome |
| --- | --- |
| CC1=CC(C)C2C(=O)N(CCCN(C)C)C(=O)C2C1 (stereo not given) | inactive |
| COc1ccc(Nc2nc(N)nc(CSC(=S)N3CCN(c4ccccc4)CC3)n2)cc1 | inactive |
| Cc1nc(C)c(C(=O)OCC(=O)Nc2ccc(C)c(C)c2)s1 | inactive |
| O=C(N/N=C/C1CC=CCC1)c1ccccc1O (stereo not given) | inactive |
| Cc1onc(-c2ccccc2)c1C(=O)N1CCCc2ccccc21 | inactive |
| O=C(Cn1cc2c(n1)CCCC2)N1CCCc2ccccc21 | inactive |
| O=C(Cn1ncc2c(=O)oc3ccccc3c21)N1CCCc2ccccc21 | inactive |
| CCc1cccc(CC)c1-n1c(SCC(=O)N2CCCc3ccccc32)nc(O)cc1=O | inactive |
| Cc1nnc(SCC(=O)NCc2cccs2)[nH]c1=O | inactive |
| COc1ccc(C(CNCC(=O)Nc2ccccc2F)N(C)C)cc1 (stereo not given) | inactive |
| O=[N+]([O-])/C(C(Cl)=C(Cl)Cl)=C(/NC1CC1)Sc1ccccc1 | inactive |
| O=C1CCCN1c1ccc(S(=O)(=O)N2CCC(c3ccccc3)CC2)cc1 | inactive |
| N#C/C(=C/c1cc(Br)cs1)C(=O)NCC1CCCO1 (stereo not given) | inactive |
| O=C(COc1ccc(Cl)cc1)N1CCN(S(=O)(=O)c2ccc(Cl)cc2)CC1 | inactive |
| Cc1ccc(Cl)cc1N1CCN(C(=O)Cc2cn(C)c3ccccc23)CC1 | inactive |
| CC(C)Cn1nc(NC(=O)C(C)(C)C)c2cc3ccccc3nc21 | inactive |
| Cc1ccc(C(=O)NNS(=O)(=O)c2ccc(F)cc2)cc1 | inactive |
| O=C(CN1CCN(c2ccccc2O)CC1)Nc1ccc2c(c1)CCC2 | inactive |
| O=[N+]([O-])c1ccc(NCCCNS(=O)(=O)c2ccc(Cl)cc2)c(Cl)c1 | inactive |
| COc1cc([N+](=O)[O-])c(N2CCOCC2)c([N+](=O)[O-])c1OC | inactive |
| O=S(=O)(NCC1CCCO1)c1cc(Br)c(Br)s1 (stereo not given) | inactive |
| CCCOC(=O)/C(C(N)=NCc1ccccc1)=C(\O)OCCC | inactive |

| Compound | outcome |
| --- | --- |
| O=C1CCCC2=C1C(c1cccs1)n1ncnc1N2 (stereo not given) | inactive |
| Cc1cc(C)n2nc(SCC(=O)Nc3ccc(F)cc3)nc2n1 | inactive |
| Cc1nnc(NCCc2ccccc2)n(N)c1=O | inactive |
| O=C(NCC(c1ccco1)N1CCCC1)c1cccc(S(=O)(=O)N2CCCCC2)c1 (stereo not given) | inactive |
| O=C(CCOc1ccccc1)NCC(c1ccco1)N1CCCCC1 (stereo not given) | inactive |
| Nc1nc(Nc2ccccc2)sc1C(=O)c1ccccc1 | inactive |
| COCCN(Cc1cc2ccccc2[nH]c1=O)C(=O)c1ccccc1OC | inactive |
| CCc1ccc2c(c1)cc(C)c1nnc(SCC(=O)Nc3cc(OC)c(OC)cc3C(=O)O)n12 | inactive |
| C=CCOc1ccc(Br)cc1/C=N/O | inactive |
| Cc1cccc(C)c1NC(=O)CS(=O)CC(=O)NC1CCN(Cc2ccccc2)CC1 (stereo not given) | inactive [at 50 µM] |
| CCOC(=O)CC(=O)CSc1ncc(C(=O)OCC)c(N)n1 | inactive |
| CCOC(=O)c1ccc(-n2ncc(C(=O)OCC)c2N)cc1 | inactive |
| COc1ccc2cc(C3(C)NC(=O)N(CC(=O)Nc4c(C)n(C)n(-c5ccccc5)c4=O)C3=O)ccc2c1 (stereo not given) | inactive |
| O=S(=O)(/C=C/c1ccccc1)N1CCN(c2ccc(F)cc2)CC1 | inactive |
| CC(=O)Nc1cccc(C(=O)NC(C)c2ccc(S(N)(=O)=O)cc2)c1 (stereo not given) | inactive |
| CCCN(CCC)CCCNc1ccc2nnc(-c3ccc(F)cc3)n2n1 | inactive |
| CCOC(=O)C1CCN(C(=O)C2CCN(S(=O)(=O)c3cc(Cl)ccc3Cl)CC2)CC1 | inactive |
| CCOC(=O)C1CCN(C(=O)c2ccc(OC)cc2OC)CC1 | inactive |
| CCC1SC2=NC(C)=C(C(=O)OC)C(c3ccc(C(=O)OC)cc3)N2C1=O (stereo not given) | inactive |
| CCOC(=O)c1ccc(N2C(=O)c3n[nH]c(C)c3C2c2ccc(OC)cc2OC)cc1 (stereo not given) | inactive |
| CC1=NN(C(=O)c2csc(C)c2)C(O)(C(F)(F)F)C1 (stereo not given) | inactive |
| CCCC(=O)Nc1cccc(-c2nc3ccccc3o2)c1 | inactive |

| Compound | outcome |
| --- | --- |
| Brc1ccccc1Cn1c(-c2cncs2)nc2ccccc21 | inactive |
| O=C(CNS(=O)(=O)c1ccc2ccccc2c1)Nc1ccc(F)c(F)c1F | inactive |
| CC(C)(C)CN1CCNC(=O)C1CC(=O)NCCc1ccccc1C(F)(F)F (stereo not given) | inactive |
| COc1cccc(CN2CCNC(=O)C2CC(=O)NCCn2nc(C)cc2C)c1OC (stereo not given) | inactive |
| Cc1nc2nc(C)c(CCC(=O)N3CCN(c4ccccc4)CC3)c(C)n2n1 | inactive |
| O=C(CSc1ccccc1)N1CCN(c2ccccc2)CC1 | inactive |
| Cc1nc2scc(-c3ccccc3)c2c(=O)n1/N=C/c1ccco1 | inactive |
| C(=N\Nc1nncn1/N=C/c1ccco1)/c1ccco1 | inactive |
| COc1cccc(/C=N/n2c(-c3cc(C)[nH]n3)n[nH]c2=S)c1 | inactive |
| Cn1ccnc1SCC(=O)c1ccc(Br)cc1 | inactive |
| CCO[C@H]1OC(C(=O)NCc2ccccc2)=C[C@@H](c2coc3ccccc3c2=O)[C@@H]1CCCO | inactive |
| C/C(N)=C(/C#N)C(=O)COC(=O)CCSc1ccccc1 | inactive |
| CCN(CC)Cc1cc(Nc2c3ccccc3nc3c4ccccc4n(C)c23)cc(CN(CC)CC)c1O | inactive |
| Clc1ccc(-n2ncc3c(NCc4ccccn4)ncnc32)cc1 | inactive |
| COc1ccccc1C(C#N)N1N=C(C)CC1(C)C (stereo not given) | inactive |
| CSc1nc2ccc3nc(NC(=O)c4ccccc4)sc3c2s1 | inactive |
| CCOc1ccc(C(=O)NC(=S)Nc2ccc(N3CCC(C)CC3)cc2)cc1[N+](=O)[O-] | inactive |
| CCCCN(C(=O)c1ccccc1OCc1ccc(F)cc1)c1c(N)n(CC(C)C)c(=O)[nH]c1=O | inactive |
| CC(C)c1ccc(SCc2noc(C(=O)NCC3CCCO3)c2C(=O)O)cc1 (stereo not given) | inactive |
| CCN1C(=O)/C(=C/N2CC(C)CC(C)C2)SC1=S (stereo not given) | inactive |
| Cc1ccccc1N1C(=O)C2ON(c3ccccc3)C(c3cccnc3)C2C1=O (stereo not given) | inactive |
| CC1=CCC(/C=N\Nc2nnc3c(n2)[nH]c2ccccc23)CC1 (stereo not given) | inactive |

| Compound | outcome |
| --- | --- |
| CCOC(=O)c1nc2sc(C)c(C)c2c(=O)[nH]1 | inactive |
| CCN1C(=O)c2ccccc2S(=O)c2ccc(C(=O)N3CCCC3)cc21 (stereo not given) | inactive |
| Cc1cccc(N2CCN(CC(=O)NCC3CCCCC3)CC2)c1C | inactive |
| Nc1nc(-c2ccc(F)cc2)cc(C(F)(F)F)n1 | inactive |
| O=C(CN1C(=O)c2ccccc2C1=O)OC(C(=O)c1ccc(Cl)cc1)c1ccccc1 (stereo not given) | inactive |
| COc1ccc(NC(=O)c2ccccc2NC(=O)CSc2ccc(Cl)cc2)cc1 | inactive |
| Cc1cc(NC(=O)c2ccccc2F)n(-c2nc3ccccc3[nH]2)n1 | inactive |
| CC(C)(C)NC(=O)NC(=O)COc1ccccc1C#N | inactive |
| CC1CN(C(=O)N[C@@H](Cc2ccccc2)C(=O)O)CC(C)O1 (stereo not given in full) | inactive |
| Cc1ccc(CC(NC(=O)c2ccccc2)C(=O)NC(C)C(=O)O)cc1 (stereo not given) | inactive |
| O=C(CSc1nc2ccccc2c(=O)n1NC(=O)Cc1ccccc1)NCc1ccccc1 | inactive |
| C=C(Br)Cn1c(CC)nc2ccccc21 | inactive |
| COC(=O)Cc1cc(=O)n2[nH]c(C)cc2n1 | inactive |
| CCOC(=O)Cc1csc(N/N=C\c2cccc(Br)c2)n1 | inactive |
| CC(=O)N1CCc2cc(S(=O)(=O)NCCC(=O)Nc3cc(C)cc(C)c3)ccc21 | inactive |
| Oc1ccccc1-c1cc(C(F)(F)C(F)F)[nH]n1 | inactive |
| OC(CN1CCN(c2ccccc2)CC1)c1ccc2c(c1)CCN2 (stereo not given) | inactive |
| CCc1ccc(-c2nc(SCC(=O)c3c(N)n(C4CC4)c(=O)[nH]c3=O)n[nH]2)cc1 | inactive |
| O=C(COC(=O)Cc1ccc(Cl)cc1)NCc1ccco1 | inactive |
| COc1ccc(CC(=O)OCC(=O)NCc2ccco2)cc1OC | inactive |
| COc1cc(C(=O)Nc2ccc(N3CCCS3(=O)=O)cc2)c([N+](=O)[O-])cc1OC | inactive |
| Cc1cc(O)c(-c2n[nH]c3c2C(c2cccc(O)c2)N(Cc2cccnc2)C3=O)cc1Cl (stereo not given) | inactive |

| Compound | outcome |
| --- | --- |
| CCCn1c2ccccc2c2nnc(SC(CC)C(=O)Nc3sc4c(c3C#N)CCCC4)nc21 (stereo not given) | inactive |
| N#Cc1c(NC(=O)CSc2nnnn2C2CCCCC2)sc2c1CCCC2 | inactive |
| CCCC(C)NC(=O)CSCc1ccc(OC)cc1 (stereo not given) | inactive |
| CCNc1nc(NCC)nc(OCCNS(=O)(=O)c2cc(C)ccc2C)n1 | inactive |
| COc1ccccc1C=NC(CO)C(O)c1ccc([N+](=O)[O-])cc1 (stereo not given) | inactive |
| Cc1c(NC(=O)NCCN2C(=O)C3C4C=CC(C4)C3C2=O)c(=O)n(-c2ccccc2)n1C (stereo not given) | inactive |
| O=C(NCN1C(=O)C2C3C=CC(C3)C2C1=O)OC1CCCCC1 (stereo not given) | inactive |
| C=CCc1c(C)nc2c(C(=O)O)cnn2c1C | inactive |
| Cc1ccccc1-c1nc(CN2CCC(C(=O)N3CCN(c4ccccn4)CC3)CC2)c(C)o1 | inactive |
| COc1ccc(-c2cc(-c3ccccc3)c(C#N)c(S(C)=O)n2)cc1 (stereo not given) | inactive |
| Cc1cccc(C)c1NC(=O)c1ccc(-n2cnnn2)cc1 | inactive |
| COc1ccc(C2=NOC(C(=O)NCc3cccs3)C2)cc1OC (stereo not given) | inactive |
| Cc1cccc(N2C(=O)CN=C2Nc2nc(C)cc(C)n2)c1 | inactive |
| COc1ccc(/C=N/OCC(=O)Nc2cc(C)on2)cc1OC | inactive |
| O=C(Nc1ccc(N2CCCCC2)cc1)c1cc([N+](=O)[O-])cc([N+](=O)[O-])c1 | inactive |
| COC(=O)C1CCN(c2ccc([N+](=O)[O-])cc2)CC1 | inactive |
| CC1(C)Cc2ccccc2C(/C(=N/O)C(N)=O)=N1 | inactive |
| COc1ccc2cnn(CCOc3cc(C)ccc3C(C)C)c(=O)c2c1OC | inactive |
| Cc1nc(N(C)C)c2sc(=S)n(C)c2n1 | inactive |
| Cc1cccc(NC(=O)CSc2nnc(CCC(=O)Nc3ccc(C)c(Cl)c3)n2C)c1 | inactive |
| CCCCc1nccn1CCn1ccnc1CCCC | inactive |
| CCc1ccc(C2C(C(C)=O)=C(C(=O)OC)Nc3nnnn32)cc1 (stereo not given) | inactive |
